Experimental data reported in PMC8769072, “Proteome‐scale mapping of binding sites in the unstructured regions of the human proteome” (Molecular Systems Biology, 2022).

ANKRA2 142-313, Q9H9E1, sequence (Q9H9E1 142-313): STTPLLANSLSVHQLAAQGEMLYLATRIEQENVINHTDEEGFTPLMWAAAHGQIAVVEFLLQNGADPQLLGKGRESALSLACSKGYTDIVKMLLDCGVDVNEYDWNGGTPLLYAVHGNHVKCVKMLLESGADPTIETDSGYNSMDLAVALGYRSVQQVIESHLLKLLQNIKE
AP2B1 700-937, P63010, sequence (P63010 700-937): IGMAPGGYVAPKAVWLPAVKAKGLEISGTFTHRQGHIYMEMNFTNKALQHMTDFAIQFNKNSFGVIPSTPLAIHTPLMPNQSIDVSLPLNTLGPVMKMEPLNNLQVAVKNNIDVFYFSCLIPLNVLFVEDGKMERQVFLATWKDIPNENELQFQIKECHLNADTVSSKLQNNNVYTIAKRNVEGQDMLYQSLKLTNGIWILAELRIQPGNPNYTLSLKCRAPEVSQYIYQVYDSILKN

Binder	selected by phage display (ANKRA2 142-313, Q9H9E1)	selected by phage display (AP2B1 700-937, P63010)
ALLLPDLSLHVPPGGA [ZNF513, Q8N8E2]	confidence 2 (active)	–
SWEAFDSHGQESSGQL [F8A3, P23610]	–	confidence 2 (active)
EKSPTDWALFTYEGNS [DBNL, Q9UJU6]	–	confidence 2 (active)
SANADFANFDAFGQSS [AGFG1, P52594]	–	confidence 3 (active)
WGEPWGEPSTPATTVD [TNRC6A, Q8NDV7]	–	confidence 2 (active)
HERDPWYSWDQPGLRL [NDUFB8, O95169]	–	confidence 3 (active)
WQAFESQPAAPAVPMN	–	confidence 2 (active)
AGLGGPVDFSDLPWPL [ARNTL, O00327]	–	confidence 2 (active)
ELLTVPDGWKEPAFSK [KRR1, Q13601]	–	confidence 3 (active)
TGQDIAPRDSPEWVAF [FRMPD1, Q5SYB0]	–	confidence 3 (active)
VELPALPSLPTLPTLP [PRX, Q9BXM0]	confidence 2 (active)	–
PWVPNWELGEPPGNAP [ZNF831, Q5JPB2]	–	confidence 3 (active)
SWAAFGDQQATESHHR [AFTPH, Q6ULP2]	–	confidence 3 (active)
RGVEWAAFGRDLFLAS [ELP2, Q6IA86]	–	confidence 3 (active)
LNSPAWEASGLHWSSL [GNAS, P84996]	–	confidence 3 (active)
PEWEVAAPWGSVGPGA [GPR179, Q6PRD1]	–	confidence 2 (active)
MGGAAASWAGWAVTGV [SCYL1, Q96KG9]	–	confidence 3 (active)
VGLPLPPTLPSLIPFI [SALL1, Q9NSC2]	confidence 2 (active)	–
APPFPQSTFTPWASWV [SPATA31E1, Q6ZUB1]	–	confidence 3 (active)
ITAWEAGWNVTNAIQG [SLC32A1, Q9H598]	–	confidence 3 (active)
EERLRGWEAFLNAPEA [HTATSF1, O43719]	–	confidence 2 (active)

Binder	selected by phage display (ANKRA2 142-313, Q9H9E1)	selected by phage display (AP2B1 700-937, P63010)
TQAQAALNFGWAFSWL [C12orf71, A8MTZ7]	–	confidence 2 (active)
AAKPSLPALDPMSMLF [TSHZ3, Q63HK5]	confidence 3 (active)	–
PQPKLPYLPTFPFSMP [NOBOX, O60393]	confidence 2 (active)	–
NLRLPSLDEQVIPARL [Q5PR19]	confidence 2 (active)	–
ESFGGGFADFSTLSKV [EPS15, P42566]	–	confidence 3 (active)
DSDGHTDAFVAYFADG [BBS5, Q8N3I7]	–	confidence 2 (active)
EEEMEVPVLPKISLPI [NUP153, P49790]	confidence 2 (active)	–
TVGKNHEWNWAFVAFT [SLC9A2, Q9UBY0]	–	confidence 2 (active)
MPPSQLQLPTLPLVMV [FOXP3, Q9BZS1]	confidence 2 (active)	–
MSGWAEGPRMLSWAPF [TSPO2, Q5TGU0]	–	confidence 3 (active)
VAAGWWAFAPPALQVL [SLCO4A1, Q96BD0]	–	confidence 2 (active)
NPGLSWTDWPEPSLLE [PHF7, Q9BWX1]	–	confidence 3 (active)
EWLYGGPWDVHVHSDL [FIP1L1, Q6UN15]	–	confidence 2 (active)
NSISEPKGNPLAWQAF	–	confidence 3 (active)
PGTLLPTPGLPQFPSA [OTP, Q5XKR4]	confidence 2 (active)	–
TESWMSPLAWLEKGVN [SPAG5, Q96R06]	–	confidence 2 (active)
WPASWGFPDASSTVPS [Q96NJ1]	–	confidence 2 (active)
VFPRPVLPSLTVSRVI [C16orf46, Q6P387]	confidence 4 (active)	–
MSARPSLPPLPAKPAG [SERTAD4-AS1, Q5TG53]	confidence 2 (active)	–
YTSPSLPNISLGLQAT [HDAC5, Q9UQL6]	confidence 4 (active)	–
VPVWEPQDWQQQLVNI [NTHL1, P78549]	–	confidence 3 (active)

Binder	selected by phage display (ANKRA2 142-313, Q9H9E1)	selected by phage display (AP2B1 700-937, P63010)
FTKVEHWSSFAALPWG [SLC35F4, A4IF30]	–	confidence 2 (active)
WSHWEDSALPPPSLRP [RHBDD3, Q9Y3P4]	–	confidence 3 (active)
DPGAMEPWALPTWHSW [TSPOAP1, O95153]	–	confidence 2 (active)
LSHLGQVEPVPWADAF [ANKRD11, Q6UB99]	–	confidence 2 (active)
EPSTTPNNWADFSSTW [ITSN1, Q15811]	–	confidence 4 (active)
EKPVPTLPQFTMGPNV [EFNA3, P52797]	confidence 3 (active)	–
WDVPAWESTQHPWPVA [ZNF786, Q8N393]	–	confidence 4 (active)
AEPFSSSSPTPLFPWF [KMT2A, Q03164]	–	confidence 2 (active)
ASSPVNWAAPWANAMN [TEX13C, A0A0J9YWL9]	–	confidence 3 (active)
SQEDWTTFTHDRIRQL [INPPL1, O15357]	–	confidence 2 (active)
QASLQAMSLPELSGAL [ANKS3, Q6ZW76]	confidence 2 (active)	–
PWTAFPKPSNSQPTSP [CGNL1, Q0VF96]	–	confidence 3 (active)
FDWSSFKPMGFEVSFL [ZNF292, O60281]	–	confidence 2 (active)
DSALSLPPLSLPHPHP [NTM-AS1, Q6ZSK4]	confidence 3 (active)	–
LPNLPNLNLNLPAPHI [GORASP2, Q9H8Y8]	confidence 2 (active)	–
WTAWEADALFMQRDVY [ZNF532, Q9HCE3]	–	confidence 3 (active)
NFADFSQFEVFAASNV [REPS1, Q96D71]	–	confidence 3 (active)
EATEEGWASFSAELSH [OBSCN, Q5VST9]	–	confidence 4 (active)
AESSQAVMSLPKLQQV [ZNF362, Q5T0B9]	confidence 4 (active)	–
SMLKLPDLPQNSVKLQ [KIAA0586, Q9BVV6]	confidence 3 (active)	–
